An excerpt weighted towards active compounds, which were near 2.3% of everything screened.
UbGFP stabilizer – proteasome inhibitors stabilizing ubiquitin-GFP reporter | Ubiquitin-GFP reporter cells, proteasome inhibition, GFP fluorescence; response scale: untreated = 0%, 10 µM MG-132 = 100% | Potency, µM (doses to about 45.9 µM), for the others: at the highest dose activation (GFP accumulation), most hits filed as activators | 67,000 tested, under 10 active; active means well fitted activation curve with a large enough effect, not every such curve was filed as active; inconclusive means small, poorly fitted or top-dose-only effect, or another doubt; inactive means no such curve, though single readings can be large or run the other way; further: potency means the concentration at half of the fitted maximal effect
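Proteasome blockade was scored as a rise in GFP-expressing U2OS cells carrying a ubiquitin(G76V)-GFP construct, imaged after 4 hr compound treatment at 37 °C across a 46 uM–2.9 nM series.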
15-hLO inh – 15-hLO (ALOX15) enzyme inhibition; P16050; 1.4% of 74,000 active; purified 15hLO-1, xylenol orange hydroperoxide absorbance; Potency, µM (series often up to 57.1 µM), without a hit: at the highest dose activity change, negative = inhibition, most hits filed as inhibitors; AID 887; further: potency means the concentration at half of the fitted maximal effect; on the % scale 0 is the no-effect control and ±100 the full control effect; nearly all actives have a fitted effect of over 55% in size
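Hydroperoxide formed from arachidonic acid (50 uM) by purified human 15hLO-1 (40 nM) oxidizes ferrous iron, and the ferric-xylenol orange complex is read at 573 versus 405 nm. Compounds were preincubated 15 min; reaction ran 6 min at room temperature.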
GFP derepression – epigenetic GFP locus derepression in mouse cells; mouse C127i GFP locus derepression, cytometry, 30 h; Potency, µM (top dose mostly 46.1 µM), for the others: at the top dose GFP derepression (activation); 0.09% of 68,000 active; further: % of control where 0% means no effect
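Murine C127i mammary cells carrying a silenced, stably integrated CMV-driven GFP reporter were treated with compound for 30 hours at 37 C. After PBS washes, GFP-positive cells were counted by laser-scanning microplate cytometry.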
15-hLO-2 inh – inhibitors of human 15-lipoxygenase 2 (ALOX15B). O15296. purified 15hLO-2, xylenol orange hydroperoxide absorbance. Potency, µM (series often up to 57.1 µM), inactives show top-dose activity change, negative = inhibition, actives largely listed as inhibitors. 0.56% of 110,000 active. AID 881; further: potency means the concentration at half of the fitted maximal effect; on the % scale 0 is the no-effect control and ±100 the full control effect; nearly all actives have a fitted effect of over 60% in size
Target sequence (O15296 whole entry, looked up): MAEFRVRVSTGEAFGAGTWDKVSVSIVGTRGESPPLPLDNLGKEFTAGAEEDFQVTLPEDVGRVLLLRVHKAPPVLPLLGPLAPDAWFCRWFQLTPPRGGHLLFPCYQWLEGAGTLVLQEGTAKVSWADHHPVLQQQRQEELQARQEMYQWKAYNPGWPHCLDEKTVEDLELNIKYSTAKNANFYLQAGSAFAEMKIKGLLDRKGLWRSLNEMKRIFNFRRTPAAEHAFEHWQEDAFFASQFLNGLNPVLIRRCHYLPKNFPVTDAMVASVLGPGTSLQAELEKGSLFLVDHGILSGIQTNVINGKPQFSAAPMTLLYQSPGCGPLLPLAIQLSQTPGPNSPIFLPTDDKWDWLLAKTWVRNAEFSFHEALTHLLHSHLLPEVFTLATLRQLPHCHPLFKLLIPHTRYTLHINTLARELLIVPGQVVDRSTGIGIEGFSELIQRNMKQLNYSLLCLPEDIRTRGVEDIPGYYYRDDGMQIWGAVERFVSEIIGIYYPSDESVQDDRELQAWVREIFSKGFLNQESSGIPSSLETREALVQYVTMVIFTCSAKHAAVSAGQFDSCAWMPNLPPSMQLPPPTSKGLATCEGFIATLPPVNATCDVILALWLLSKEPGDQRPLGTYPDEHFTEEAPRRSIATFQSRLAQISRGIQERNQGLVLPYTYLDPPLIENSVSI
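Purified human 15hLO-2 (50 nM) preincubated 15 min with compound, then 45 uM arachidonic acid for 90 min at RT in 25 mM Hepes pH 7.5, 0.01% Triton X-100. Hydroperoxide detected by Fe-xylenol orange; 573/405 nm absorbance ratio.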
Tau fil binding – binders of human tau filaments; P10636; recombinant tau filaments, thioflavin S fluorescence, 15 h; filaments grown with octadecylsulfate alongside compound; Potency, µM (titrated, usually from 57.1 µM), inactives show at the highest dose activity change, negative = inhibition; 2% of 71,000 active; AID 596;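 further: potency means the concentration at half of the fitted maximal effect; on the % scale 0 is the no-effect control and ±100 the full control effect; actives lower thioflavin S fluorescence by blocking filaments or displacing dye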
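Tau 2 uM in ThS buffer dispensed; compound added; 60 uM ODS added (finals 1 uM tau, 30 uM ODS); 15 h 37 C; fluor ex450/em510.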
HBB splicing – hemoglobin beta splicing modulation | HBB splicing reporter cell assay, activation; EGFP reporter with mutant IVS2-654 intron; response scale: normalised to 500 nM splice-correcting PNA | Potency, µM (top dose mostly 46.1 µM), for the others: top-dose activation, hits mostly activators | 0.06% of 65,000 active; further: potency means the concentration at half of the fitted maximal effect; 0% is about no effect
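HeLa cells stably expressing EGFP interrupted by mutant beta-globin intron 2 (IVS2-654), 500/well in 2% FCS. Treated with compound for 2 days at 37C. Splicing correction scored as total well GFP intensity (488 nm excitation, 500-520 nm emission); 500 nM antisense PNA served as control.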
* = called active by the depositor; i = inactive; ? = inconclusive; . = not tested or not shown; ! = not confirmed by another sample; [ ] = remark or other dose. Unless noted, the call rests on the fitted dose curve; in most records, active means well fitted curve in the direction sought with a large enough effect; inconclusive means small, poorly fitted or top-dose-only effect, or another doubt; inactive means no such curve, though single readings can be large; an effect the other way counts as inactive or inconclusive.

SMILES	UbGFP stabilizer	15-hLO inh	GFP derepression	15-hLO-2 inh	Tau fil binding	HBB splicing
COc1ccc(C(=O)Oc2c(CN3CCOCC3)cc(Cl)c3cccnc23)cc1	1%	-3%	7.9µM*	17%	3%	3%
CC(C)C(=O)NC(c1ccco1)c1ccc2cccnc2c1O (centres undefined)	13%	-21%	4µM*	29%	49%	-2%[9.22 µM]
OC(CN(c1ccccc1)c1ccccc1)Cn1cnc2ccccc21 (centres undefined)	4%	16%	2%	49%	13µM*	-1%
Cc1ccc2nc(Nc3ccc4[nH]c(=O)[nH]c4c3)c(-n3nc(C)cc3C)nc2c1	-3%	-24%	29%	7%[2.29 µM]	0.63µM*	0%
O=[N+]([O-])c1ccc(CSCc2ccc(Cl)cc2)cc1	-3%[9.17 µM]	-7%[11.4 µM]	-3%[9.22 µM]	-8%[11.4 µM]	-9%[11.4 µM]	0%[9.22 µM]
CC(=O)Nc1nc2n(n1)C(c1ccccc1)C=C(c1ccccc1)N2 (centres undefined)	0%	20µM*	2%	-12%	i	1%[9.22 µM]
CCN(CC)c1ccc2c(c1)CCCN2	-2%	?	?	.	25µM*	-1%
CNCCCC12CCC(c3ccccc31)c1ccccc12	8%	?	-2%[20.6 µM]	33%	16µM*!	0%[20.6 µM]
Cn1ncc(N=Cc2ccccc2O)c1C(=O)Nc1ccccc1	.	.	0%[20.6 µM]	2%	.	.
CCOC(=O)c1c(C)n(OCc2ccccc2)c2ccc3c(no[n+]3[O-])c12	4%	0%	-2%	-3%	135%	-1%
O=C(CNCC1CCCO1)Nc1ccc(N2CCCCCC2)cc1 (centres undefined)	-1%	-27%	-2%	27%	32µM*	.
O=C(c1ccncc1)N1CCC2(CCCN(Cc3nccs3)C2)CC1	0%	0.2µM*	3%[9.22 µM]	21%	-1%	1%
O=C(Nc1cnn(C23CC4CC(CC(C4)C2)C3)c1)c1cnn2c(C(F)(F)F)cc(-c3ccco3)nc12	1%	-9%	-3%	?	2µM*	-1%
O=C(O)c1nnsc1-c1ccc(-c2snnc2C(=O)O)cc1	-5%[9.17 µM]	-27%[11.4 µM]	6%[9.22 µM]	-5%[11.4 µM]	-6%[11.4 µM]	1%[9.22 µM]
CC[C@]1(O)C[C@@H]2CN(CCc3c([nH]c4ccccc34)[C@](C(=O)OC)(c3cc4c(cc3OC)N(C=O)[C@H]3[C@@](O)(C(=O)OC)[C@H](C(=O)OC)[C@@]5(CC)C=CCN6CC[C@]43[C@H]65)C2)C1	2%	?	-1%	57%	?	.
COCc1cc(C)nc(SCC(=O)c2ccc(O)c(O)c2)c1C#N	-2%	3.2µM*	0%	-4%[11.4 µM]	28%	1%
C[N+](C)(C)c1nc(N)nc2c1ncn2[C@H]1O[C@@H](CO)[C@@H](O)[C@H]1O	-2%[9.17 µM]	20%[11.4 µM]	-3%[9.22 µM]	-8%[11.4 µM]	2%[11.4 µM]	2%[9.22 µM]
CCCCn1cnc2c(SC)ncnc21	-3%[9.17 µM]	-5%[11.4 µM]	4%[9.22 µM]	-2%[11.4 µM]	0%[11.4 µM]	0%[9.22 µM]
Nc1nc(OCC(F)(F)F)cc(Oc2ccccc2F)n1	-6%[9.17 µM]	-9%[11.4 µM]	-2%	3%	-10%[11.4 µM]	2%[0.0738 µM]
OC[C@H](S)CS	4%[9.17 µM]	6%[11.4 µM]	3.2µM*	?	4%[11.4 µM]	2%[9.22 µM]
N#Cc1nc(N2CCCC2)nc(N2CCCC2)n1	1%	-1%	4%	.	41%	0%
CCCOc1ccccc1-c1nc2n[nH]nc2c(=O)[nH]1	3%	16µM*!	0%	0%	?	-1%[20.6 µM]
C[C@H](Br)C(=O)c1ccc2cc(Br)c3ccccc3c2c1	4%[9.17 µM]	0%[11.4 µM]	2%[9.22 µM]	-8%[11.4 µM]	-11%[11.4 µM]	1%[9.22 µM]
CCC(C)Nc1ccc(NC(C)CC)cc1 (centres undefined)	.	?	.	6%	16µM*	1%
CC(=O)NCCNc1ncnc2ccc(-c3ccccc3C#N)cc12	9%	?	0%[9.22 µM]	8%	3%	-1%
SMILES	UbGFP stabilizer	15-hLO inh	GFP derepression	15-hLO-2 inh	Tau fil binding	HBB splicing
COc1ccccc1-c1nccc(NCc2ccccc2)n1	-5%	-11%	6%[9.22 µM]	10%	2%	-3%
Nc1cc2c(cc1C(=O)c1ccccc1)OCCO2	.	.	.	-7%	.	.
Cc1cc(NC(=O)c2cc(-c3ccncc3)nc3c(C)cccc23)no1	0%	6%	3%	-1%	3.2µM*	0%
Cc1cccc(Cc2cnc(NC(=O)CN3C(=O)/C(=C/c4ccccc4)SC3=S)s2)c1	.	.	.	6%	.	.
COc1ccc(NCc2nnc(SCC(=O)Nc3cccc(C)c3)o2)cc1	-2%	-1%	0%	-13%	16µM*	-2%
O=C(Nc1nc(-c2ccc(Cl)s2)cs1)c1cccs1	.	25µM*	0%	8%	-25%	4%[0.369 µM]
COC(=O)c1ccc(NC(=O)N2CCOCC2)cc1	-4%	-7%	0%	8%	-5%	.
CCCOC(=O)c1ccc(Oc2c(-c3ccc(O)cc3O)n[nH]c2C)cc1	-8%	?	3%	13%	20µM*	1%
COc1cccc(OC)c1OCCNC[C@@H]1CSc2ccccc2O1	-6%	-4%	-2%	23%	-4%	-1%
O=C(O)c1cc(O)c2c(c1)[C@H]([C@H]1c3cc(C(=O)O)cc(O)c3C(=O)c3c(O[C@@H]4OC(CO)C(O)C(O)C4O)cccc31)c1cccc(O[C@@H]3OC(CO)C(O)C(O)C3O)c1C2=O (some centres undefined)	.	13µM*	.	10µM*	.	.
CC(C(=O)O)c1cccc(Oc2ccccc2)c1 (centres undefined)	.	3%	.	-5%	.	.
FC(F)(F)c1cc(-c2ccco2)nc(NCc2ccco2)n1	-1%	-28%	6%	.	-25%	-1%
Cc1ccc(CNc2ccc(N3CCOCC3)cc2)s1	1%	16µM*	-1%	16µM*	-13%	.
N#C/C(=C\c1ccc(N2CCOCC2)o1)c1nc2ccccc2[nH]1	.	.	.	-28%	.	.
COc1ccccc1N=c1oc2c(OC)cccc2cc1C(=O)NCc1ccco1	-2%	-2%	28%	-13%	2.5µM*	.
Cc1cccc(CNc2ncncc2-c2ccccc2Cl)c1	-2%	9%	0%[9.22 µM]	10%	3%	0%
NC(N)=NC[C@H](N)C(=O)O	-1%[9.17 µM]	9%[11.4 µM]	-2%[9.22 µM]	0%[11.4 µM]	-10%[11.4 µM]	0%[9.22 µM]
Cc1cc(C)c2nc(N3CCCC(C(=O)NCCCN4CCOCC4)C3)sc2c1 (centres undefined)	.	.	.	27%	.	.
CC(C)(C)c1nn(-c2ccccc2)c2[nH]c(=O)c(CNCc3ccco3)cc12	?	6%	4%	39%	-20%	-1%
